Source: PubChem BioAssay
Cycloheximide cs – affects cycloheximide protein synthesis inhibition readout, counter-screen; cell reporter, cycloheximide protein synthesis inhibition counterscreen; max response, %; hit rate 12% among 300,000; AID 2314; in the data active means max response mostly above about 13%, no sharp cut-off; inactive means mostly below about 14%; further: read at 38.3 µM for the half of the compounds with a filed dose; 0% is about no effect
Shiga inhibitor – Shiga toxin inhibition; Vero cells, Shiga toxin protein synthesis inhibition reporter; inhibition, % at 38.7 µM; hit rate 9.2% among 290,000; AID 2315; in the data active means inhibition mostly above about 28%, no sharp cut-off; inactive means mostly below about 43%; further: 0% is about no effect
Pf growth 96h – P. falciparum growth inhibition at 96 hours; Potency, µM (doses to about 28.7 µM), for inactives: at the top dose activity change, negative = inhibition, usual class: inhibitors; P. falciparum luciferase reporter growth, 96 h; hit rate 6.9% among 320,000; AID 504834; active means well fitted inhibition curve with a large enough effect; inconclusive means small, poorly fitted or top-dose-only effect, or another doubt; inactive means no such curve, though single readings can be large or run the other way; further: potency means the concentration at half of the fitted maximal effect; on the % scale 0 is the no-effect control and ±100 the full control effect
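Plates of compound plus infected erythrocytes (2% hematocrit, 0.05% parasitemia final) incubate 96 hours, 37 C, 5% CO2. Detection reagent added; reduced luminescence from the parasites' luciferase reporter flags inhibition.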
SARS PLpro yeast – inhibitors of SARS-CoV papain-like protease in yeast | S. cerevisiae expressing SARS-CoV PLpro, growth rescue | Potency, µM (top dose mostly 32.9 µM), inactives show top-dose activity, positive = growth rescue, usual class: activators | hit rate 0.19% among 330,000; further: potency means the concentration at half of the fitted maximal effect; 0% is about no effect; nearly all actives have a fitted effect of over 55% in size
NS1 inh – inhibitors of influenza NS1 protein function; hit rate 0.4% among 270,000; Potency, µM (top dose mostly 46.1 µM), for the others: top-dose activity, positive = more growth; AID 2326; further: potency means the concentration at half of the fitted maximal effect; actives are rising curves; nearly all actives have a fitted effect of over 50% in size
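Read-out: OD600 growth recovery of NS1-expressing budding yeast. Cells grown overnight at 30C in -URA glucose medium, washed, resuspended and diluted 1:100 in 2% galactose assay medium, pH 6.0. Same strain lacking NS1 served as positive control.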
Pf growth 48h – P. falciparum growth inhibition at 48 hours (one generation) | P. falciparum luciferase growth in erythrocytes, 48 h | Potency, µM (top dose mostly 28.7 µM), without a hit: at the highest dose activity change, negative = inhibition, usual class: inhibitors | hit rate 5.9% among 310,000 | AID 504832; active means well fitted inhibition curve with a large enough effect; inconclusive means small, poorly fitted or top-dose-only effect, or another doubt; inactive means no such curve, though single readings can be large or run the other way; further: potency means the concentration at half of the fitted maximal effect; on the % scale 0 is the no-effect control and ±100 the full control effect
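A one-generation exposure of luciferase-tagged malaria parasites in RPMI 1640/Albumax erythrocyte culture, 37 C and 5% CO2. Inhibition is inferred from decreased luminescence after adding detection reagent.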
* = called active by the depositor; ? = inconclusive; · = no result given; [ ] = dose if it differs, or a comment. Compounds with a hit are over-represented: about 21% of the library has one in this group of screens. Unless noted, the call rests on the fitted dose curve.

SMILES	Cycloheximide cs	Shiga inhibitor	Pf growth 96h	SARS PLpro yeast	NS1 inh	Pf growth 48h
COc1cccc(C(=O)c2cn(CC(=O)NCc3ccco3)c3nc(C)ccc3c2=O)c1	-2	-11	4.1µM*	2%	12%	-18%
N#Cc1c(-c2ccccc2)nc2n1CCS2	1	26	25%	0%	2%	10%
Cc1noc(C)c1COc1ccc(C(=O)NCc2ccccn2)cc1	-2	-6	9.3µM*	-3%	5%	1%
COc1ccc(NC(=O)NC2(C(=O)N3CCOCC3)CCCCC2)cc1	22*	14	45%	1%	24%	29%
O=C(CCCN1C(=O)C(c2ccccc2)Oc2cccnc21)NCc1ccccc1F (stereo not drawn)	10	7	2.1µM*	29%	5%	?
COc1ccc(CNC(=O)COC(=O)c2cc3ccccc3cc2O)cc1OC	·	·	·	4%	·	·
CC(=O)Nc1ccc(NC(=O)c2ccccc2F)cc1	20*	58*	5%	-1%	-1%	61%
COc1ccc(CNC(=S)Nc2cccc(C)c2)cc1	4	-12	-24%	29%	2%	·
Cc1ccc(C(=O)/C=C/c2cn(CC(O)CN3CCOCC3)c3ccccc23)cc1 (stereo not drawn)	30*	29	12µM*	-1%	9%	?
O=C(NC1CCCC1)c1cc2cc(Br)ccc2o1	51*	92*	-18%	0%	-32%	45%
Cn1c(SCc2cccc([N+](=O)[O-])c2)nc2ccccc2c1=O	·	·	10µM*	-22%	·	5.2µM*
CCn1nc(C)c(/C=N/NC(=O)Cn2cncn2)c1C	17	15	-2%	2%	-1%	25%
Cc1cc(NC(=O)C(C)Oc2ccc(Cl)cc2Cl)n(-c2ccccc2)n1 (stereo not drawn)	1	-13	5.9µM*	-11%	-62%	·
CCC(Oc1ccccc1)C(=O)O/N=C(\N)c1ccc(OC)c(OC)c1 (stereo not drawn)	0	-3	?	-21%	11%	4%
Cc1ccc(C(C)C)c(OCCNCc2ccccc2)c1	-2	-2	336%	0%	-21%	8%
CC(=O)NC(CC(=O)Nc1ccc2c(c1)OCCO2)c1ccccc1 (stereo not drawn)	20*	52	64%	-1%	-8%	40%
COc1cccc(NC(=O)CC(=O)c2ccc([N+](=O)[O-])cc2)c1	51*	71*	36%	-1%	-4%	-13%
CCOc1ccc(-c2ccc(SCC(=O)Nc3nnc(C)s3)nn2)cc1	10	19	-8%	0%	·	-3%
Cc1ccc(NC(=O)c2ccc3c(c2)nnn3C)cc1	13	35*	93%	-17%	18%	107%
CN(C)c1ccc(C2CC(c3cccc(NS(C)(=O)=O)c3)=NN2C(=O)c2ccccc2)cc1 (stereo not drawn)	-1	18	40%	0%	3%	?
CCOc1ccc(-c2cn(CCC#N)cn2)cc1	15*	18	6.6µM*	3%	-5%	30%
COc1ccc(C(=O)/C=C/c2ccc(OC)cc2OC)c(O)c1	43*	72*	37%	0%	1%	187%
Cc1ccccc1N=C1NC(=O)CS1	-10	-6	20%	-2%	2%	9%
C#Cc1cccc(Nc2ncnc3cc(OCCOC)c(OCCOC)cc23)c1	·	·	6µM*	·	·	13µM*
CC1(OC(=O)CCc2ccccc2)C(=O)C=C2C=C(c3ccc(C#N)cc3)N(C3CC3)C=C2C1=O (stereo not drawn)	-4	-14	?	4%	6%	13µM*
O=C(NCC1CCCO1)c1csc(Nc2cccc3ccccc23)n1 (stereo not drawn)	41*	77*	-3%	1%	-5%	?
CCSc1ncnc2c1oc1ccccc12	2	9	42%	11%	-35%	52%
O=C1[C@@H]2Cc3c([nH]c4ccccc34)[C@@H](c3ccccc3)N2C(=O)[C@@H]2Cc3c([nH]c4ccccc34)[C@@H](c3ccccc3)N12	-6	-18	2.6µM*	-7%	?	?
CCCCOc1ccc(-c2nnn(CCC(=O)N3CCOCC3)n2)cc1	36*	78*	9.3µM*	-2%	-72%	67%
Cc1ccccc1C(=O)NCC(=O)NCC1(N2CCOCC2)CCCCC1	·	·	22%	4%	·	-9%
